From PubChem BioAssay
Many of the other results were omitted from the sample, so hits are more common in it than they were.
ST2 IL33 inh: inhibitors of human ST2 (IL1RL1) binding to IL-33. inhibition, % for hits at 17 µM. AlphaLISA ST2-Fc/biotin-IL-33 interaction, 1 h. Q01638. AID 1259354. 2.3% of 78,000 active; in the data active = inhibition above about 30%
Target sequence (Q01638 whole entry, looked up): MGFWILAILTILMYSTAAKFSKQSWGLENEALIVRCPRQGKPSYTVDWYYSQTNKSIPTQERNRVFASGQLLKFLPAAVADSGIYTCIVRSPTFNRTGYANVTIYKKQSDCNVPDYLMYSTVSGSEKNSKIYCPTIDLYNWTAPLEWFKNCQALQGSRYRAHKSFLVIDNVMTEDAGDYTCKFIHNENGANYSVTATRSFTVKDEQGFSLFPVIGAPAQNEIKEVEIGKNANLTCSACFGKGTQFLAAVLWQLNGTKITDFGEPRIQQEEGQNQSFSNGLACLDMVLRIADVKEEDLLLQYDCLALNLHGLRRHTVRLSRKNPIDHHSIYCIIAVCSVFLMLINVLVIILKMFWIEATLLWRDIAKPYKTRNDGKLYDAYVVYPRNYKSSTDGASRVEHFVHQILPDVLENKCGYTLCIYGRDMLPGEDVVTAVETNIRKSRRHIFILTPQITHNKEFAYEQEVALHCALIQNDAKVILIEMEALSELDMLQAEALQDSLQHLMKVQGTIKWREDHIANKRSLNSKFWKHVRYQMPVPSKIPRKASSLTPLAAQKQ
Hits are given with their value; ! = not confirmed by another sample.

Cc1cc2nc(Cc3cccc(F)c3)c(=O)[nH]c2cc1C was read as ST2 IL33 inh inactive.
CC1(C)OC(=O)C(=CNc2cccc(C(=O)O)c2)C(=O)O1 was read as ST2 IL33 inh 33.0%.
For CCN(CCc1ccccc1)CCN(C)C the results were ST2 IL33 inh inactive.
For O=C(O)c1ccc(N=Cc2ccc(C=Nc3ccc(C(=O)O)cc3)cc2)cc1 the results were ST2 IL33 inh inactive.
For COc1cc(NC(=O)c2cccc([N+](=O)[O-])c2)c(OC)cc1Cl the results were ST2 IL33 inh inactive.
O=C(c1ccccc1F)N1CCN(c2ccc([N+](=O)[O-])c3cccnc23)CC1 was read as ST2 IL33 inh 35.0%.
Screening CCOc1ccc(CCn2cnc3sc4c(c3c2=N)CCCC4)cc1OCC returned ST2 IL33 inh inactive.
`CCc1ccc(-n2c(CN3CCN(S(=O)(=O)c4cccc(OC)c4)CC3)nc3cccnc32)cc1` gave ST2 IL33 inh inactive.
For CC1(C)Cc2ccccc2-c2nc(-c3ccccc3)oc(=O)c21 the results were ST2 IL33 inh 41%.
`CC(C)CC1=NN(C(=O)c2ccccc2Cl)C(O)(C(F)(F)F)C1` (configuration not stated) gave ST2 IL33 inh inactive.
`c1ccc(-c2ncn(C3CCNC3)c2-c2ccc(OCc3ccccn3)cc2)cc1` (configuration not stated) gave ST2 IL33 inh inactive.
Screening O=C(Nc1cccc(-c2nc3ccccc3[nH]2)c1)c1ccccc1 returned ST2 IL33 inh inactive.
Cc1c(Cl)c([N+](=O)[O-])nn1CCCC(=O)Nc1ccc(F)c(Cl)c1 was read as ST2 IL33 inh inactive.
CCCOc1ccc(-c2nc3s/c(=C\c4cc(OC)ccc4OC)c(=O)n3n2)cc1 was read as ST2 IL33 inh inactive.
Screening CC1CN(S(=O)(=O)c2ccc(Cl)c(C(=O)Nc3ccccc3[N+](=O)[O-])c2)CC(C)O1 (configuration not stated) returned ST2 IL33 inh inactive.
`CSc1ccc2cc(CN3CC[C@H](O)C3)c(=O)[nH]c2c1` gave ST2 IL33 inh inactive.
For CCOc1cccc(S(=O)(=O)N=C2C=C(C(C)(C)C)C(=O)C(C(C)(C)C)=C2)c1 the results were ST2 IL33 inh inactive.
For O=C(Nc1ccc(Br)cc1)c1cccc(S(=O)(=O)NCc2cccnc2)c1 the results were ST2 IL33 inh inactive.
Screening CC(=O)N(CN1C(=O)CCC1=O)c1cccc(Cl)c1 returned ST2 IL33 inh inactive.
C=C(C)CN(CC)Cc1cc(OC)c(OC)c(OC)c1 was read as ST2 IL33 inh inactive.
Screening CC(=O)c1ccc(N2CCN(S(=O)(=O)c3ccc4c(c3)c(=O)n(C)c(=O)n4C)CC2)cc1 returned ST2 IL33 inh inactive.
`COc1ccc(NS(=O)(=O)c2ccc(NC(=O)Nc3ccc(Cl)cc3)cc2)cc1` gave ST2 IL33 inh inactive.
For COc1ccc(Cl)cc1C(=O)Nc1ccc(Nc2nc(C)cc(N(C)C)n2)cc1 the results were ST2 IL33 inh 33.0%.
Screening O=C(CC1CCCCC1)Nc1ccc2c(c1)OCO2 returned ST2 IL33 inh inactive.
Cc1ccc(OCC(O)CNC(N)=O)cc1 (configuration not stated) was read as ST2 IL33 inh inactive.
O=[N+]([O-])c1cccc(N=Cc2nc(-c3ccccc3)oc2O)c1 was read as ST2 IL33 inh inactive.
Screening O=C(CN1C(=O)/C(=C/c2ccccc2F)Sc2ccccc21)N1CCCC1 returned ST2 IL33 inh 33.0%.
For N#C/C(=C/C=C/c1ccccc1)c1nc(-c2cccs2)cs1 the results were ST2 IL33 inh 60.0%.
For O=C1c2ccc([N+](=O)[O-])cc2C(=O)N1c1c[nH]c(=O)[nH]c1=O the results were ST2 IL33 inh inactive.
For COc1cc(Br)cc(/C=C/c2ccc3cccc(O)c3n2)c1O the results were ST2 IL33 inh 38.0%.
O=C(c1ccccc1)C(Sc1ncccn1)c1ccccc1 (configuration not stated) was read as ST2 IL33 inh inactive.
`CCCOc1ccc(N2CC(C(=O)Nc3ccc(Cl)cc3Cl)CC2=O)cc1` (configuration not stated) gave ST2 IL33 inh inactive.
O=C(Cn1c(=O)n(-c2ccc(F)cc2F)c(=O)c2sccc21)NCc1ccco1 was read as ST2 IL33 inh inactive.
CN(C(=O)CCC(=O)NC1CCCCCC1)C1CC(C)(C)NC(C)(C)C1 was read as ST2 IL33 inh inactive.
Screening Cc1ccc(CN2CCN(Cc3cccc(-n4cccn4)c3)CC2CCO)o1 (configuration not stated) returned ST2 IL33 inh inactive.
Cc1ccccc1NC(=O)C1C2CCCCC21 (configuration not stated) was read as ST2 IL33 inh inactive.
COc1cccc(CC(C2CCN(C(=O)CC3CCCCC3)CC2)N(C)C(=O)c2ccn(C)n2)c1 (configuration not stated) was read as ST2 IL33 inh inactive.
For COc1ccccc1N1CCN(C(=O)c2cc(OC)c(OC)c(OC)c2)CC1 the results were ST2 IL33 inh inactive.
Screening CCc1ccccc1NC(=O)c1ccccc1[N+](=O)[O-] returned ST2 IL33 inh inactive.
For CN=C(NS(=O)(=O)c1cc(C)ccc1C)c1ccccc1 the results were ST2 IL33 inh inactive.
Screening Cc1cnc(NC(=O)CCC2CCCC2)s1 returned ST2 IL33 inh inactive.
`Cc1nn(-c2ccccn2)c2c1C(=O)/C(=C/Nc1ccc([N+](=O)[O-])cc1Br)CC2` gave ST2 IL33 inh inactive.
N#Cc1c2c(c(NCCCO)n3c1nc1ccccc13)CCC2 was read as ST2 IL33 inh 31%.
COc1ccc([C@@H](C)NC(=O)[C@@H]2C[C@H](NC(=O)N3CCOCC3)CN2C)cc1 was read as ST2 IL33 inh inactive.
For CN(C)CCN(C)Cc1ccc([N+](=O)[O-])cc1 the results were ST2 IL33 inh inactive.
CC(C)(C)C1CCC2(CC1)SCC(=O)N2c1ccc(Cl)cc1 (configuration not stated) was read as ST2 IL33 inh 36.0%.
Screening FC(F)(F)Oc1ccc(-c2noc([C@@H]3Cc4nc[nH]c4CN3)n2)cc1 returned ST2 IL33 inh inactive.
`COc1ccc(-n2nc3cc(C)c(NC(=O)c4ccc(Cl)c([N+](=O)[O-])c4)cc3n2)cc1` gave ST2 IL33 inh inactive.
CSc1nccc(-c2cc(Cl)c3c(c2)CC(CNC(=O)C(c2cccnc2)N2CCCC2)O3)n1 (configuration not stated) was read as ST2 IL33 inh inactive.
`CC12COC3(C(=O)Nc4ccccc4Cl)CC1CCC32C` (configuration not stated) gave ST2 IL33 inh inactive.
Screening Cc1ccc(C)c(NC(=O)c2ccoc2C)c1 returned ST2 IL33 inh inactive.
O=[N+]([O-])c1cccnc1NCc1ccccc1 was read as ST2 IL33 inh 39.0%.
Screening COc1ccc(-n2ccc3ccccc32)cc1 returned ST2 IL33 inh inactive.
O=C(Nc1ccc(Oc2ccccc2F)cc1)C1CCN(C(=O)C2CCCCO2)CC1 (configuration not stated) was read as ST2 IL33 inh inactive.
